Data taken from PubChem BioAssay AID1159580 (chemical genetic matrix, 2015).
Values joined by “and” are separate entries in the source; they are usually repeats but may differ in a detail not shown here. Equal values may be shown once. Screen size: about 5,500 compounds; about 2,000 (36%) were called active. Not shown: some 18% with an inconclusive outcome. No stated cut-off is given here; in the data, active means normalized growth mostly below about 0.91 (no sharp cut-off); inconclusive means no clear call, values can overlap the other calls; inactive means mostly above about 0.92. The list shows a part of the results.

Assay: chemical genetic growth profiling, strain panel (AID 1159580);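 further: tested at 20 µM; growth read once vehicle control cultures reached saturation at 30 °C; 1 = growth at the plate median or of vehicle wells; lower values mean less growth of the strain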
Details: S. cerevisiae deletion strains, growth OD

Measured: normalized growth

CCC(C)C(=O)O[C@H]1[C@H](O)C2C(CN3CC(C)CCC3[C@@]2(C)O)C2C[C@]34O[C@]5(O)C(OC(=O)C(C)(O)CC)CC[C@@]3(C)C5C(OC(C)=O)[C@@H](OC(C)=O)C4[C@@]21O (stereo partly specified)
inactive: locus YAL013W, strain DEP1, hits give low values 1.01 | locus YAL021C, strain ccr4, hits give low values 1.01 | locus YAL026C, strain drs2, hits give low values 1.02 | locus YAL030W, strain snc1, hits give low values 1.01 | locus YBL061C, strain skt5, hits give low values 1.01 | locus YBR009C, strain hhf1, hits give low values 1.02 | locus YBR021W, strain FUR4, hits give low values 1.01 | locus YBR023C, strain chs3, hits give low values 1.03 | locus YBR171W, strain sec66, hits give low values 1.03 | locus YBR229C, strain ROT2, hits give low values 0.999 | locus YBR231C, strain swc5, hits give low values 1.01 | locus YBR279W, strain paf1, hits give low values 1.02 | locus YCL011C, strain gbp2, hits give low values 1.02 | locus YCL016C, strain dcc1, hits give low values 1.03 | locus YCL029C, strain bik1, hits give low values 0.988 | locus YCL069W, strain vba3, hits give low values 1.02 | locus YCR088W, strain abp1, hits give low values 1.02 | locus YDL005C, strain med2, hits give low values 1.03 | locus YDL035C, strain GPR1, hits give low values 1.02 | locus YDL040C, strain nat1, hits give low values 1.02 | locus YDL074C, strain BRE1, hits give low values 1.02 | locus YDL101C, strain DUN1, hits give low values 1.02 | locus YDL134C, strain PPH21, hits give low values 1.01 | locus YDL185W, strain tfp1, hits give low values 0.995 | locus YDL192W, strain arf1, hits give low values 0.99 | locus YDR001C, strain nth1, hits give low values 1.01 | locus YDR069C, strain doa4, hits give low values 1.02 | locus YDR101C, strain arx1, hits give low values 0.991 | locus YDR137W, strain rgp1, hits give low values 1.04 | locus YDR150W, strain NUM1, hits give low values 1.02 | locus YDR159W, strain sac3, hits give low values 1.04 | locus YDR162C, strain NBP2, hits give low values 1.02 | locus YDR195W, strain ref2 1.01 | locus YDR297W, strain sur2, hits give low values 1.01 | locus YDR318W, strain mcm21, hits give low values 0.984 | locus YDR334W, strain swr1, hits give low values 1.02 | locus YDR335W, strain msn5, hits give low values 1.05 | locus YDR388W, hits give low values 0.989 | locus YDR392W, strain spt3, hits give low values 1.04 | locus YDR502C, strain sam2, hits give low values 0.989 | locus YEL003W, strain gim4, hits give low values 1.02 | locus YEL037C, strain rad23, hits give low values 1.03 | locus YEL061C, strain CIN8 (second series), hits give low values 1.02 | locus YEL061C, strain CIN8, hits give low values 1.01 | locus YER015W, strain faa2, hits give low values 1.02 | locus YER016W, strain bim1, hits give low values 1.03 | locus YER110C, hits give low values 0.982 | locus YER111C, strain swi4, hits give low values 1.02 | locus YER155C, strain BEM2 (second series), hits give low values 1.03 | locus YER155C, strain BEM2, hits give low values 1 | locus YER167W, strain BCK2, hits give low values 1.02 | locus YFR010W, strain ubp6, hits give low values 1.01 | locus YGL078C, strain dbp3, hits give low values 0.986 | locus YGL086W, strain mad1, hits give low values 1 | locus YGL167C, strain pmr1, hits give low values 1.01 | locus YGL173C, strain kem1, hits give low values 1.03 | locus YGL227W, strain vid30, hits give low values 1.03 | locus YGL240W, strain doc1, hits give low values 1.01 | locus YGL248W, strain PDE1, hits give low values 1.01 | locus YGL253W, strain hxk2, hits give low values 1.04 | locus YGR078C, strain PAC10, hits give low values 1.02 | locus YGR135W, strain pre9, hits give low values 0.983 | locus YGR229C, strain SMI1, hits give low values 1 | locus YGR252W, strain gcn5, hits give low values 0.965 | locus YHR013C, strain ard1, hits give low values 1.05 | locus YHR027C, strain rpn1, hits give low values 1.03 | locus YHR030C, strain SLT2, hits give low values 1.01 and 1.05 | locus YHR079C, strain IRE1 (second series), hits give low values 0.993 | locus YHR079C, strain IRE1, hits give low values 1.01 | locus YHR094C, strain hxt1, hits give low values 0.99 | locus YHR129C, strain ARP1, hits give low values 1.01 | locus YHR142W, strain chs7, hits give low values 1.04 | locus YHR200W, strain rpn10, hits give low values 1 | locus YIL066C, strain RNR3, hits give low values 1.01 | locus YIL073C, strain SPO22, hits give low values 1.02 | locus YIL125W, strain kgd1, hits give low values 0.995 | locus YIR030C, strain dcg1, hits give low values 0.993 | locus YJL092W, strain hpr5, hits give low values 1.02 | locus YJL095W, strain BCK1 (second series), hits give low values 1.03 | locus YJL095W, strain BCK1, hits give low values 1.01 and 0.996 | locus YJL115W, strain asf1, hits give low values 1.03 | locus YJL129C, strain trk1, hits give low values 1.04 | locus YJL134W, strain LCB3, hits give low values 1.01 | locus YJL154C, strain vps35, hits give low values 1.02 | locus YJL164C, strain tpk1, hits give low values 1.01 | locus YJL166W, strain qcr8, hits give low values 1.01 | locus YJL168C, strain set2, hits give low values 0.996 | locus YJL187C, strain SWE1 (second series), hits give low values 1.01 | locus YJR043C, strain POL32, hits give low values 0.995 | locus YJR066W, strain TOR1, hits give low values 0.976 | locus YJR075W, strain HOC1, hits give low values 1
